# Source: PubChem BioAssay
# 14-3-3 Bad PPI – disrupts binding of bovine 14-3-3 zeta to phospho-Bad peptide; 220,000 tested, 0.71% active; inhibition, % at 21.7 µM; AID 781; TR-FRET 14-3-3zeta/Dy647-pBad peptide displacement, 1 h;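 active means inhibition above about 70%, limit read from the data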;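 further: 0% = full 14-3-3 plus peptide FRET controls and 100% = background without 14-3-3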
# Target sequence (P63103 whole entry, looked up): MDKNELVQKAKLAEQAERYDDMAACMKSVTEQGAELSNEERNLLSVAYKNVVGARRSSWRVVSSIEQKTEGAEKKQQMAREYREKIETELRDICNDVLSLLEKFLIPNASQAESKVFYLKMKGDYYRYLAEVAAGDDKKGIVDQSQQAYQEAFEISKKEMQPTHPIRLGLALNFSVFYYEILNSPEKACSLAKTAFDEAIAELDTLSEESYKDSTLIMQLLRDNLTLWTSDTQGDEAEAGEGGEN
# Mcl1-Noxa inh – Mcl-1/Noxa interaction inhibition; Q07820; TR-FRET Mcl-1/Noxa peptide binding, 2 h; inhibition, % at 21.7 µM; 220,000 tested, 1.5% active; AID 1022;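 active means compounds that cut the protein-peptide binding signal by more than 50% relative to plate controls in a single-dose test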;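 further: His-tagged Mcl-1 with rhodamine Noxa BH3 peptide and terbium anti-His antibody; 0% = Mcl-1 plus Noxa peptide wells and 100% = peptide-only wells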
# Target sequence (Q07820 whole entry, looked up): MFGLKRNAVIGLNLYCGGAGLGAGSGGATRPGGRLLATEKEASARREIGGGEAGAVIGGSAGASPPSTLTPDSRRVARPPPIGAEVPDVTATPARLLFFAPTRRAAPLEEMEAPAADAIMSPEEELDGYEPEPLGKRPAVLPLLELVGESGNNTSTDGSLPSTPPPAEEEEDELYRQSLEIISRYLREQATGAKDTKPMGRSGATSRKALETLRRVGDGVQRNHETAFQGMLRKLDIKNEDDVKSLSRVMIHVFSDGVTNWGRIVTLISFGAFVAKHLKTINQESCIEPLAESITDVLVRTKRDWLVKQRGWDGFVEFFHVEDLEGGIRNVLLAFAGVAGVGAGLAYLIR
# Bim-Mcl-1 – disrupts Bim peptide binding to human Mcl-1; 190,000 tested, 0.1% active; inhibition, % at 10 µM; Bead-based flow cytometry, Bim peptide-Mcl-1 binding; in the data active means inhibition above about 40%;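 further: 0% = no compound tracer wells and 100% = peptide blocker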
# Mcl1-Bid inh – Mcl-1/Bid interaction inhibition. AID 1021. Q07820. 220,000 tested, 0.97% active. inhibition, % at 21.7 µM. TR-FRET Mcl-1/Bid-Dy647 peptide binding, 1536-well;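 active means compounds that cut the binding signal by more than half at the single screening dose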;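 further: His-tagged Mcl-1 with europium anti-His antibody binding Bid BH3 peptide; 0% = Mcl-1 plus peptide wells and 100% = peptide-only wells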
# NCF1 inh – inhibitors of human p47phox binding. p47phox/p22phox peptide binding, fluorescence polarization, 2 h. inhibition, % at 24.7 µM. 220,000 tested, 0.53% active. AID 1274;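 further: 0% = p47phox with labelled peptide and 100% = labelled peptide alone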
# eIF4E 4G PPI – eIF4E/eIF4G interaction inhibition in translation initiation; P63073+Q04637; TR-FRET eIF4E-eIF4GI(517-606) binding, 2 h; inhibition, % at 21.7 µM; 220,000 tested, 0.37% active;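 further: 0% = full FRET control wells and 100% = background wells lacking eIF4GI fragment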
# The depositor's hits bear a star; . = no result given; ! = not confirmed by another sample; [ ] = remark or other dose. Only some compounds are listed: those with a hit (about 3.4% of all), similar ones and a draw of the others.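 How the source made its calls, unless noted: active means inhibition above about 30% (limit read from the data); inactive means the rest.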
SMILES,14-3-3 Bad PPI,Mcl1-Noxa inh,Bim-Mcl-1,Mcl1-Bid inh,NCF1 inh,eIF4E 4G PPI
O=C(Nc1ccccc1)c1sc(N2CCOCC2)nc1-c1ccccc1,3,-6,-4,2,2,-2
COc1cc(C(=O)N/N=C\c2ccccc2)c([N+](=O)[O-])c(OC)c1OC,-11,5,0,95*,-4,0
COc1cc(-c2nc(CN(C)C(C)c3ccncn3)c(C)o2)ccc1F (stereo not given),-20,6,-1,-26,-13,1
CCC(C)/C(C)=N/NC(=O)CNS(=O)(=O)c1ccc([N+](=O)[O-])cc1 (stereo not given),0,17,-5,-67,-4,2
COC(=O)c1c(C)oc(C)c1S(=O)(=O)N1CCOCC1,-4,3,.,-15,1,-2
COc1cc2nc(CN3CCC(C(O)(c4ccccc4)c4ccccc4)CC3)[nH]c(=O)c2cc1OC,-4,7,0,-24,3,0
CCc1ccc(S(=O)(=O)/N=C2\C=CC(=O)c3ccccc32)cc1,-3,87*,1,-12,6,3
CCOc1ccc(C2C(C(=O)Nc3ccc(F)cc3)=C(C)Nc3nc(CCCO)nn32)cc1 (stereo not given),77*,4,-1,-20,-7,0
Cc1oc(-c2ccc(Cl)cc2)nc1CN1CCC(C(=O)NCc2ccco2)CC1,-16,-19,0,-13,-8,64*
CCOC(=O)c1c(C)nc2sc3c(=O)n(-c4ccc(C(C)=O)cc4)nnc3c2c1-c1ccc(Cl)cc1,-7,9,0,-14,60*,-16
COc1cc(OC)cc(C(=O)N2CCN(Cc3ccccc3C(F)(F)F)CC2)c1,42,39,-2,67*,-1,3
O=C1N=c2ccccc2=C1c1sc(=S)n(Cc2ccccc2Cl)c1O,-9,3,.,-22,0,2
COc1cccc(NC(C)(C)c2nnnn2-c2c(C)cccc2C)c1,17,36,.,52*,-2,-2
COc1ccc(NC(=O)COC(=O)c2ccc(S(=O)(=O)N(C)c3ccccc3OC)cc2)c(OC)c1,-1,-5,0,-14,3,0
c1ccc(CSc2nnc([C@@H]3CCCN3)o2)cc1,19,38,-3,4,1,2
COC(=O)Cc1[nH]nc2c1C(c1ccc(O)c(OC)c1)C(C#N)=C(N)O2 (stereo not given),10,23,.,-84,-15,-12
O=C1CCCC(O)=C1N=Nc1cccc(C(=O)O)c1,48,57*,0,-43,-1,7
COc1ccc(C2C(C(=O)c3ccccc3)N3c4ccccc4C=CC3C2[N+](=O)[O-])cc1 (stereo not given),-19,10,3,32,-12,4
COc1ccc2nc(NC(=O)CC3Oc4ccccc4NC3=O)sc2c1 (stereo not given),-1,-1,.,-12,-3,-5
CC(OC(=O)CCc1nc2ccccc2[nH]c1=O)c1ccccc1 (stereo not given),-3,2,2,2,-9,1
COc1cccc(CNC(=O)C23CN(Cc4ccccc4)CC2C(c2ccc([N+](=O)[O-])cc2)=NO3)c1 (stereo not given),71*,25,16,-9,-3,-4
O=C(CS(=O)(=O)Cc1ccccc1)NCc1ccco1,-11,24,1,-22,-6,-7
O=[N+]([O-])c1cccc(/C=N/Nc2nc(NCc3ccccc3)nc(N3CCOCC3)n2)c1O,-11,-32,-1,-44,-14,-1
Brc1cccc(OCCn2ccnc2)c1,35,24,-2,24,-15,0
COCCCNC(=O)c1c(N)n(/N=C/c2ccccn2)c2nc3ccccc3nc12,.,.,4,.,.,.
SMILES,14-3-3 Bad PPI,Mcl1-Noxa inh,Bim-Mcl-1,Mcl1-Bid inh,NCF1 inh,eIF4E 4G PPI
COc1ccccc1/C=C/C(=O)c1ccccc1,2,7,.,1,-4,0
CN(C)c1ccc(NC(=O)CCn2c(=S)oc3ccccc32)cc1,9,68*,2,-15,-29,21
O=C(O)c1ccc(N2C(=O)CC(SC(=NCc3ccc4c(c3)OCO4)Nc3ccccc3)C2=O)cc1 (stereo not given),1,-14,.,-15,-11,92*
CCCCN(C)C(=O)c1cc2cc3ccc(OC)cc3nc2s1,84*[fluorescence artefact?],-7,-3,-10,-4,1
O=C1CC(c2ccccc2)Oc2cc(O)cc(O)c21 (stereo not given),-4,8,.,-59,4,96*
Cc1cc(C(C)(C)C)c(O)c(C(C)(C)C)c1,-14,-4,-2,-1,-1,-1
CCc1ccc(S(=O)(=O)ON2C(=O)c3ccccc3C2=O)cc1,13,40,-4,-61,0,8
COC(=O)c1ccc(Oc2nc(NC(C)C)nc(NC(C)C)n2)cc1,4,16,.,-20,20,97*
CC(C)(C)c1ccc(-c2nnc(N)o2)cc1,-5,-16,.,-27,-10,2
CCOc1ccc(Nc2c3ccccc3nc3ccccc23)cc1,2,53*,.,6,5,2
O=C(CSc1ccc2ccccc2c1)N1CCN(c2ccc(O)cc2)CC1,-6,60*,.,-38,4,-2
COc1ccc(C2=NN(CCC(=O)NCc3cccs3)C(=O)CC2)cc1,-4,-11,-1,-30,6,-3
N#C/C(=C/c1ccc(N2CCCCCC2)o1)c1cccc(F)c1,-23,31,-14,-7,28,12
CCCCCC1(C(=O)OCC)CC(CSC(=N)N)OC1=O (stereo not given),-2,17,0,-30,-7,-2
O=C(O)c1cc(-c2ccco2)nc2ccc(Br)cc12,2,84*!,4,26,-5,5
O=C(Nc1ccc2cn[nH]c2c1)c1ccc(Cl)c(S(=O)(=O)N2CCOCC2)c1,-4,-3,0,-6,-9,4
O=C(N/N=C/c1c[nH]c2ccccc12)c1cc(-c2ccccc2)n[nH]1,-12,28,-3,-3,-39,4
O=C(Nc1nnc(-c2ccco2)s1)C1CCCCC1,-18,-8,-3,56*,-17,-11
COc1ccc(-c2csc(NC(=O)CC(C)C)n2)cc1,-8,5,0,-2,2,-4
OCC(O)C1OC(Nc2ccc(Cl)cc2)C(O)C1O (stereo not given),1,-29,.,-13,-11,1
CCCCc1nnc(NC(=O)C2CC(=O)N(c3ccc4c(c3)OCCO4)C2)s1 (stereo not given),4,0,-8,-2,4,4
COc1ccc(Cl)cc1-n1c(C)cc(C=O)c1C,-2,6,44*,-9,6,-4
